SENP7 block: inhibitors of human SENP7 protease; inhibition, % at 5 µM; AID 434973; recombinant SENP7, Z-RLRGG-aminoluciferin luminescence, 40 min; actives 1.5% (n = 330,000);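 active = inhibition above about 50% at the single test dose, limit read from the data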;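 note: plate controls were DMSO with enzyme for no effect and no enzyme buffer wells for full effect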
SENP6 block: blocks the human protease SENP6; Q9GZR1; Recombinant SENP6 catalytic domain, aminoluciferin luminescence; inhibition, % at 10 µM; actives 1.8% (n = 330,000); AID 2599;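 active = inhibition above about 50% at the single tested dose, limit read from the data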;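 note: plate controls were DMSO wells with enzyme for no effect and DMSO wells lacking enzyme for full effect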
SENP8 block-1: blocks the human protease SENP8. Q96LD8. purified SENP8, Z-RLRGG-aminoluciferin cleavage, luminescence. inhibition, % at 10 µM. actives 1.2% (n = 330,000). AID 2540; in the data active = inhibition above about 50%
Target sequence (Q96LD8 whole entry, looked up): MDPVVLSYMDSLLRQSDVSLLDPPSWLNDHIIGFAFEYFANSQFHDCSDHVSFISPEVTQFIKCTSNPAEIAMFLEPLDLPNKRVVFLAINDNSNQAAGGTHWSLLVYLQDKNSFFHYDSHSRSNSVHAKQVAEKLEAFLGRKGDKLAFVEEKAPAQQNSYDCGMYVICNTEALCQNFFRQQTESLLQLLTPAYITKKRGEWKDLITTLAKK
HSP90 inh: blocks HSP90-mediated luciferase refolding in reticulocyte lysate. Rabbit reticulocyte lysate, luciferase refolding luminescence, 3 h. inhibition, % at 5.6 µM. actives 0.91% (n = 290,000). AID 1789;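 active = inhibition above the screen-wide mean plus 3 SD, computed separately per campaign, cut at about 16% in these data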;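 note: 0% = DMSO wells and 100% = 60 µM geldanamycin wells; inhibitors lower the luminescence because luciferase stays unfolded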
SENP8 block-2: blocks human SENP8 cleavage of Nedd8 substrate; actives 0.64% (n = 360,000); recombinant SENP8, Nedd8 substrate fluorescence; inhibition, % at 20 µM; Q96LD8; in the data active = inhibition mostly above about 40%, no sharp cut-off; inactive = mostly below about 27%
SENP8 confirm: confirmation of human SENP8 protease inhibitors; shares compounds with SENP7 block; Recombinant SENP8, Z-RLRGG-aminoluciferin luminescence, 60 min; inhibition, % at 12.5 µM; actives 40% (n = 6,200); AID 488912;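 active = mean inhibition across replicates above about 50%, limit read from the data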
SENP6 confirm: confirmation of human SENP6 protease inhibitors; shares compounds with SENP7 block; actives 58% (n = 6,200); inhibition, % at 12.5 µM; recombinant SENP6, Z-RLRGG-aminoluciferin luminescence; AID 488915
SENP7 confirm: confirmation of human SENP7 protease inhibitors | shares compounds with SENP7 block | actives 69% (n = 6,200) | inhibition, % at 12.5 µM | recombinant SENP7, Z-RLRGG-aminoluciferin luminescence, 40 min
Casp3 select: selectivity test for SENP inhibitors: human caspase-3 inhibition; actives 60% (n = 6,200); inhibition, % at 12.5 µM; shares compounds with SENP7 block; purified caspase-3, Z-DEVD-aminoluciferin luminescence, 60 min;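 active = mean inhibition above about 50%, limit read from the data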;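 note: plate controls were enzyme with DMSO for no effect and wells without caspase-3 for full effect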
Target sequence (P42574 28-227 limits assumed): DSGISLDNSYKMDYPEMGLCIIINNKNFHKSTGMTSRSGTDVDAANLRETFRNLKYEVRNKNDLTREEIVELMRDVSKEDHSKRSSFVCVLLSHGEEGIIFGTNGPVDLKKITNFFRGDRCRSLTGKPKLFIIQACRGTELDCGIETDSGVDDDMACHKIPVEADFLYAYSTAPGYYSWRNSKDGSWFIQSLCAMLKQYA
SENP luc ctr: luminescence interference (SENP counter-screen). Pre-incubated SENP8/Z-RLRGG-aminoluciferin, luciferase luminescence interference. inhibition, % at 12.5 µM. shares compounds with SENP7 block. AID 488919. actives 39% (n = 6,200);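 active = mean inhibition above about 50% when retested at one dose, limit read from the data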;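 note: plate controls were DMSO wells with completed reaction for no effect and substrate without enzyme for full effect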
Active calls of the source: *; i = inactive; . = no result given. The list is not random: actives were taken first. Their share in the collection is about 2.8%.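 Rule for the calls, unless noted: active = mean inhibition above about 50% in the one-dose retest (limit read from the data); inactive = the rest.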

SMILES	SENP7 block	SENP6 block	SENP8 block-1	HSP90 inh	SENP8 block-2	SENP8 confirm	SENP6 confirm	SENP7 confirm	Casp3 select	SENP luc ctr
Cc1cc(C)c(C#N)c(N2CCCC(C(N)=O)C2)n1 (stereo not given)	-9	-10	-8	-3	i	.	.	.	.	.
Cc1cc(C(O)c2ncc(-c3cccc(F)c3)[nH]2)ccc1F (stereo not given)	.	.	.	.	2	.	.	.	.	.
O=C(Nc1nc2ccsc2c(=O)s1)c1ccc(F)cc1Cl	98*	89*	86*	8	-104	44	52*	45	52*	4
CCC(=O)Nc1c(C#N)c2nc3ccccc3nc2n1C1CCCCC1	-2	15	-2	-1	-368	.	.	.	.	.
Cc1cc(CNC(=O)COc2ccc(F)cc2Cl)cc(C)c1O	7	-6	2	1	10	.	.	.	.	.
CCOc1cc(C2NN=C(c3ccccc3)S2)ccc1OCc1ccccc1Cl (stereo not given)	8	66*	42	-5	-279	53*	48	84*	69*	58*
O=C(CSc1nnc(-c2ccncc2)s1)Nc1ccc(Cl)c(C(=O)O)c1	-2	15	-3	1	4	.	.	.	.	.
COc1cccc(-c2onc3ccc(C(=O)/C=C/N(C)C)cc23)c1	5	19	0	2	-9	.	.	.	.	.
CCc1cc2c(SCC(=O)c3cccs3)ncnc2s1	-6	-32	-10	0	7	.	.	.	.	.
Clc1ccccc1N/N=C/c1ccc2c(c1)OCO2	74*	96*	89*	-5	0	98*	99*	102*	91*	89*
Cc1cc[n+](-c2[nH]c(=O)sc2/C=N/N=C(\[O-])c2ccncc2)cc1C	-19	-4	-23	1	22	.	.	.	.	.
COc1ccc(NS(=O)(=O)c2ccc(C(=O)N(C)Cc3cccs3)cc2)cc1	3	-1	-5	.	3	.	.	.	.	.
COc1ccc(-c2csc(Nc3ccc(S(N)(=O)=O)cc3)n2)cc1	4	-2	-1	2	-266	.	.	.	.	.
CCc1ccc(NC2=CC(=O)C(=O)c3ccccc32)cc1	55*	26	70*	.	i	9	23	12	4	5
COc1ccc(C2=NN(S(C)(=O)=O)C(c3cccs3)C2)cc1 (stereo not given)	46	-10	30	0	11	.	.	.	.	.
Cc1ccc(NC(=O)c2cc3ccccc3o2)nc1	65*	63*	40	.	-67	58*	58*	87*	74*	67*
O=C(c1cnn(-c2ccccc2)c1)c1cc(Br)ccc1O	-4	-7	-13	.	24	.	.	.	.	.
CC(=O)Nc1cc(NC(C)=O)c(N=Nc2ccccc2)cc1C	-1	-23	4	1	24	.	.	.	.	.
O=C(CNC(=O)c1cc(=O)[nH]c2ccc(S(=O)(=O)N3CCOCC3)cc12)Nc1ccc(F)c(F)c1	.	.	.	.	-74	.	.	.	.	.
COc1ccc2oc(C(=O)Nc3ccc(C)cn3)c(C)c2c1	40	-2	-8	.	-86	.	.	.	.	.
O=C(c1cc(-c2ccc(F)cc2)on1)N1CCCC1	10	-10	1	7	8	.	.	.	.	.
O=C(Nc1ccc2c(c1)oc1ccccc12)c1ccc(Br)o1	77*	48	21	-5	-25	6	16	28	11	5
CC(=O)Nc1ccc(-c2nnn(CC(=O)c3ccc(F)cc3)n2)cc1Cl	-1	82*	1	-3	17	14	9	3	-2	-1
Cn1c2ccccc2c(=O)c2ccc(NCCc3cccs3)cc21	38	68*	66*	.	i	81*	88*	97*	79*	26
COc1cc(/C=C2\SC(=O)N(c3cccc(Cl)c3)C2=O)cc([N+](=O)[O-])c1O	-1	-5	8	3	21	.	.	.	.	.
SMILES	SENP7 block	SENP6 block	SENP8 block-1	HSP90 inh	SENP8 block-2	SENP8 confirm	SENP6 confirm	SENP7 confirm	Casp3 select	SENP luc ctr
Brc1ccccc1-c1nc2c3ccccc3ncn2n1	11	91*	77*	.	-212	-6	29	68*	39	56*
O=C(Nc1nnc(C(F)(F)F)s1)C1COc2ccccc2O1 (stereo not given)	64*	83*	67*	-2	15	81*	80*	95*	91*	85*
COc1ccc(CCNC(=O)COC(=O)c2ccc(S(=O)(=O)N3CCCC3)cc2)cc1OC	1	0	-8	.	18	.	.	.	.	.
CCCC(=O)Nc1ccc2oc(-c3ccc(OC)c(Br)c3)nc2c1	51*	21	-20	-1	-274	-7	0	2	6	5
O=C(O)c1cccc(NC(=O)c2cccc(S(=O)(=O)N3CCCCC3)c2)c1	78*	77*	64*	11	9	79*	77*	94*	42	66*
COc1ccc2oc(=O)c(C(=O)Nc3cccc(C(C)=O)c3)cc2c1	-8	-15	-7	0	-107	.	.	.	.	.
O=C(Nc1ccccc1)Nc1ccc2ocnc2c1	76*	31	58*	-2	-12	4	64*	88*	84*	45
O=C(Nc1ccccn1)c1ccc(NC(=O)c2ccco2)cc1	16	6	-8	3	12	.	.	.	.	.
Cc1cc(C(=O)COC(=O)c2ccc(O)cc2O)c(C)n1-c1ccccc1	61*	89*	84*	.	-4	88*	89*	96*	59*	32
Cc1ccc(C(=O)c2c(C)oc3c2C(=O)C(=O)c2ccccc2-3)cc1	51*	19	29	8	106*	22	57*	17	-2	1
Cn1c(=O)c2c(nc(NCC3CCCO3)n2C)n(C)c1=O (stereo not given)	51*	7	-2	3	3	4	6	12	8	3
Cc1cccc(NC(=O)c2cc(-c3cc(C)c(C)cc3O)n[nH]2)c1	45	17	-8	2	12	.	.	.	.	.
CC(=O)c1cnc2cc(-c3ccc(Cl)cc3)nn2c1C	39	19	-16	5	-439	.	.	.	.	.
COCCn1c(SCC(=O)NC2CCCC2)nnc1C(C)C	-8	9	5	-2	12	.	.	.	.	.
Cc1ccc(-c2noc(-c3ccccc3F)n2)cc1	97*	96*	76*	-2	7	73*	95*	101*	85*	68*
COc1cccc(-c2cc3nc(-c4ccccc4)cc(=O)n3[nH]2)c1	51*	87*	85*	3	-328	-9	85*	79*	84*	16
Cc1cccc2c1N(C(=O)CN1C(=O)c3ccccc3C1=O)C(C)(C)c1ssc(=S)c1-2	2	-15	-2	-3	24	.	.	.	.	.

Source: PubChem (several laboratories)
